Experiment [1] addresses Lysosomal acid glucosylceramidase (Homo sapiens) (UniProt P04062). Description: Glucocerebrosidase-p2 (AID 348; in the data active = potency below about 10 µM; also: potency is read from the fitted curve at half-maximal effect). The settings on record: purified GBA, blue fluorogenic substrate, 40 min. The gist of the method: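 Normal human glucocerebrosidase (0.2 nM) with blue fluorogenic substrate (80 uM final) in citrate/phosphate pH 5.9 with 10mM sodium taurocholate, 0.01% tween-20; 40 min RT, NaOH/glycine stop; fluorescence Ex 365/Em 440; AC50 from a titration from 0.6 nM upwards.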

Experiment [2] is described as follows: AP1 Signaling Pathway (AID 357).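 Also: ME-180 reporter cells stimulated with EGF at its EC50 level; % is scaled to controls: 0 for no effect and ±100 for the full control effect.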 The settings on record: ME-180 AP-1-bla reporter, EGF-induced, beta-lactamase ratio, 5 h; at 7.69 µM (top of the series) unless noted. The gist of the method: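 AP-1-bla ME-180 cells, Opti-MEM + 0.5% dialyzed FBS, plated overnight 37 °C. Cpd titration + EC50 EGF, 5 h 37 °C. CCF4 2.5 h RT; ex 405, em 460/530 ratio → %activity, AC50.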

Experiment [3] concerns the target Cytochrome P450 1A2 (Homo sapiens) (UniProt P05177). Briefly: p450-cyp1a2 (AID 410; calls by dose curve; also: potency is read from the fitted curve at half-maximal effect;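 as to activity change, negative = inhibition: -100% = full effect of reference inhibitor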). The following applies: recombinant CYP1A2, luciferin-ME demethylation, luminescence; series mostly up to 11.4 µM. Put shortly: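 Read-out is luminescence from luciferin produced by CYP1A2 demethylation of Luciferin-ME (100uM, at Km). Detection reagent stopped the 60 min NADPH-dependent reaction; signals were normalized to 57 uM furafylline.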

A short description of experiment [4]: Stat Signaling Pathway (AID 446).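 Also: ME-180 cervical cancer cells given 40 pM IL-6 alongside compound; SIE-controlled beta-lactamase reporter measured as 460/530 nm FRET emission ratio; % is scaled to controls: 0 for no effect and ±100 for the full control effect.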 The settings on record: ME-180 (cervical carcinoma) SIE beta-lactamase reporter, IL-6 stimulated, 5 h; at 7.69 µM (top of the series) unless noted. The gist of the method:
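Emission at 460 and 530 nm (excitation 405 nm) reports SIE-controlled beta-lactamase in ME-180 cells. Cells received compound with 40 pM IL-6 for 5 hrs at 37 C; data scaled between 300 pM IL-6 and 125 nM JAK-inhibitor controls.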

Experiment [5] deals with Glucocorticoid receptor (Homo sapiens) (UniProt P04150). Briefly: GR-GFP Redistribution (AID 450;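 active = compounds whose dose series gives a full or clear partial fitted curve of increased nuclear translocation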; also: potency is read from the fitted curve at half-maximal effect). The settings on record: U2OS GR-GFP nuclear translocation, laser cytometry, 2 h.
The target is the same in experiment [6]. Description: GR-EFC Redistribution (AID 451; calls by dose curve; also: potency is read from the fitted curve at half-maximal effect). The settings on record: CHO-K1 GR-EFC translocation, beta-gal luminescence, 2 h. Put shortly:
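CHO-K1 cells stably expressing nuclear-localized β-gal enzyme acceptor and GR fused C-terminally to the enzyme donor fragment; ligand-driven nuclear translocation restores β-gal by complementation. Compounds titrated up to 46 uM final, 2 h at 37 °C; luminescence read.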

For experiment [7], the target named is Mitogen-activated protein kinase 10 (Mus musculus) (UniProt Q61831). Description: JNK3 AlphaScreen Assay (AID 530).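 Also: kinase came from lysate of stimulated human HepG2 cells; % is scaled to controls: 0 for no effect and ±100 for the full control effect.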 The settings on record: JNK3 lysate, c-Jun phosphorylation; series mostly up to 11.4 µM. The gist of the method: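 Biotinylated GST-cJun(1-79) served as substrate for JNK3 in HepG2 lysates stimulated with IL-1beta and TNF-alpha. ATP was 10 uM final, pH 7.6. Ser73 phosphorylation was quantified by AlphaScreen (680 nm excitation).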

Experiment [8] has as its target 3',5'-cyclic-AMP phosphodiesterase 4B (Homo sapiens) (UniProt Q07343). Description: qHTS Assay for Inhibitors of PDE-IV (AID 607; active = well fitted activation curve with a large enough effect in the main read-out, with a control signal flat, not every such curve was filed as active; also: % of control where 0% means no effect). The following applies: HEK293 ACTOne CNG channel cells, membrane potential fluorescence; series mostly up to 22.9 µM. The gist of the method:
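The readout is membrane depolarisation from a cAMP-sensing CNG channel, detected with a potential dye at ex 535/em 590. Cells were HEK293-derived (endogenous PDE-IV) at 1000 cells/well, titrated up to 22.9 uM final.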

For experiment [9], the target named is Cytochrome P450 2C9 (Homo sapiens) (UniProt P11712). Briefly: qHTS Assay for Inhibitors and Substrates of Cytochrome P450 2C9 (AID 883; active = well fitted curve in the direction sought with a large enough effect; an effect the other way counts as inactive or inconclusive; also: nearly all actives have a fitted effect of over 60% in size; also: potency is read from the fitted curve at half-maximal effect; as to activity change, negative = inhibition: % is scaled to controls: 0 for no effect and ±100 for the full control effect). The following applies: recombinant CYP2C9, luciferin-H luminescence, 60 min; series mostly up to 11.4 µM. Put shortly:
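Human CYP2C9 (10nM) hydroxylated Luciferin-H (100uM, at its KM) to luciferin in 25mM KPO4. Compound was preincubated 10 min at 37C, then NADPH regeneration started a 60 min reaction at 37C. Luminescence was read after detection reagent, normalized to 57uM sulphaphenazole.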

In experiment [10] the target is Cytochrome P450 2D6 (Homo sapiens) (UniProt P10635). Briefly: qHTS Assay for Inhibitors and Substrates of Cytochrome P450 2D6 (AID 891; active = well fitted curve in the direction sought with a large enough effect; an effect the other way counts as inactive or inconclusive; also: nearly all actives have a fitted effect of over 60% in size; also: potency is read from the fitted curve at half-maximal effect). The following applies: recombinant CYP2D6, luciferin-ME EGE luminescence; series mostly up to 11.4 µM. The gist of the method: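 Luminescent read-out of luciferin formed by 5 nM human CYP2D6 demethylating 30 uM Luciferin-ME EGE (Km level) over 60 min at room temperature after NADPH regeneration addition. Data normalized to full inhibition by 1.43 uM quinidine.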

The target of experiment [11] is Cytochrome P450 2C19 (Homo sapiens) (UniProt P33261). Description: qHTS Assay for Inhibitors and Substrates of Cytochrome P450 2C19 (AID 899; active = well fitted curve in the direction sought with a large enough effect; an effect the other way counts as inactive or inconclusive; also: nearly all actives have a fitted effect of over 60% in size; also: potency is read from the fitted curve at half-maximal effect). The following applies: recombinant CYP2C19, luciferin-H EGE luminescence; series mostly up to 11.4 µM. Put shortly:
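Human CYP2C19 (5nM) with Luciferin-H EGE at 10uM (its KM) in 50mM KPO4 was preincubated with compound for 10 min at 37C. NADPH regeneration started a 60 min 37C reaction. Luciferin was read by luminescence, normalized to 57uM ketoconazole.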

The target of experiment [12] is Cytochrome P450 3A4 (Homo sapiens) (UniProt P08684). Briefly: qHTS Assay for Inhibitors and Substrates of Cytochrome P450 3A4 (AID 884; active = well fitted curve in the direction sought with a large enough effect; an effect the other way counts as inactive or inconclusive; also: potency is read from the fitted curve at half-maximal effect; nearly all actives have a fitted effect of over 50% in size). The following applies: recombinant CYP3A4, Luciferin-PPXE luminescence; series mostly up to 57.1 µM. Put shortly: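 Luminescent readout of luciferin produced by CYP3A4 (20 nM) dealkylation of Luciferin-PPXE, 25 uM (its KM). NADPH-driven reaction ran 60 min at RT after 10 min compound preincubation; data scaled to 57 uM ketoconazole as 100% inhibition.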

For experiment [13] the target is unchanged. Description: qHTS Assay for Activators of Cytochrome P450 3A4 (AID 885; active = well fitted curve in the direction sought with a large enough effect; an effect the other way counts as inactive or inconclusive; also: nearly all actives have a fitted effect of over 65% in size). The following applies: recombinant CYP3A4, Luciferin-PPXE luminescence, 60 min; series mostly up to 11.4 µM. Put shortly:
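Activators are scored by enhanced luminescence from CYP3A4 conversion of luciferin-PPXE (25uM, equal to KM) to luciferin, after 60 min at RT with an NADPH-regenerating system.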

Values without a mark were called inactive. Inconclusive results are not listed. Activity calls are given as the source filed them. Unless noted, calls follow the shape of the dose curve; as a rule, active = well fitted curve in either direction with a large enough effect (not every such curve was filed as active); inconclusive = small, poorly fitted or top-dose-only effect, or another doubt; inactive = flat fitted curve, though single readings scatter.

Sequence of Lysosomal acid glucosylceramidase (Homo sapiens) (P04062 whole entry, looked up): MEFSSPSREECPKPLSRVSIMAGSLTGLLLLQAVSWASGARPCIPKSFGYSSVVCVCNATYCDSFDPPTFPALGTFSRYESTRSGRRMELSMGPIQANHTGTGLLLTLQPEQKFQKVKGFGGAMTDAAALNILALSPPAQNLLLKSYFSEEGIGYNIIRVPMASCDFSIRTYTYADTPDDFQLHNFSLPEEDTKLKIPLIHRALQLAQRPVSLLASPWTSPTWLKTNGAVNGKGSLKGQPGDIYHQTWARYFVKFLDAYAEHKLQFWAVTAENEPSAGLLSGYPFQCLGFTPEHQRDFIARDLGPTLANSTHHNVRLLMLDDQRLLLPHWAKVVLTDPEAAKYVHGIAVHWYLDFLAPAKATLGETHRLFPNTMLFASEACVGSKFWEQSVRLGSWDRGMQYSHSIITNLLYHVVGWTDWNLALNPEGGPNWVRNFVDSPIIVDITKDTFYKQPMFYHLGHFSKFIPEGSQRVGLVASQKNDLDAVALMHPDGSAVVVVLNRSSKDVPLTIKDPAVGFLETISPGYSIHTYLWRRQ
Sequence of Cytochrome P450 1A2 (Homo sapiens) (P05177 whole entry, looked up): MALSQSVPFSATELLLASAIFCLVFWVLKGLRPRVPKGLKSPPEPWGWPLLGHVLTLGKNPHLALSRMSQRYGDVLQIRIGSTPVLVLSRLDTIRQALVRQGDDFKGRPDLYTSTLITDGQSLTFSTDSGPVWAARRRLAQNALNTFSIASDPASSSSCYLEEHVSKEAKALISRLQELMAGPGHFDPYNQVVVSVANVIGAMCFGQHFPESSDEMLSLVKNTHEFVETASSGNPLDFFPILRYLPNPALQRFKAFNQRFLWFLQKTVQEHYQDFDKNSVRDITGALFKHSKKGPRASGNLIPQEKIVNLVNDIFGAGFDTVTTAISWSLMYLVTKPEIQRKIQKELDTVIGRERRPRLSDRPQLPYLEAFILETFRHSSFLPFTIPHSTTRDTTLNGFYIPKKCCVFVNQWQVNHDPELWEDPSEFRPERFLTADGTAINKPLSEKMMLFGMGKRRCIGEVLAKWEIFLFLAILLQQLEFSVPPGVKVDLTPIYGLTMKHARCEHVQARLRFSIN
Sequence of Cytochrome P450 3A4 (Homo sapiens) (P08684 whole entry, looked up): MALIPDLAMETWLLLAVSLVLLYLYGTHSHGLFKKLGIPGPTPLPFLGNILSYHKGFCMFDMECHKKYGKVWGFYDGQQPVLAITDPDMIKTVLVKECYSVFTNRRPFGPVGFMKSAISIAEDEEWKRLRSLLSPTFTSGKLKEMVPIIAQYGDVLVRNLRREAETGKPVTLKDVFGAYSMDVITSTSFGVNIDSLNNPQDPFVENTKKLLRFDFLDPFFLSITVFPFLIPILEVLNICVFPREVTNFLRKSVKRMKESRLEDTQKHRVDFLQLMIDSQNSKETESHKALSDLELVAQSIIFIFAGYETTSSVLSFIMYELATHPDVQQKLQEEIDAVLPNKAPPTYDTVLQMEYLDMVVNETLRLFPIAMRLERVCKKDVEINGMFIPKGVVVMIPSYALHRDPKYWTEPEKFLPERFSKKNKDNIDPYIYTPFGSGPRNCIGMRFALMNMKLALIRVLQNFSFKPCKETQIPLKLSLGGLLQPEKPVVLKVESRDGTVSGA
Sequence of Glucocorticoid receptor (Homo sapiens) (P04150 whole entry, looked up): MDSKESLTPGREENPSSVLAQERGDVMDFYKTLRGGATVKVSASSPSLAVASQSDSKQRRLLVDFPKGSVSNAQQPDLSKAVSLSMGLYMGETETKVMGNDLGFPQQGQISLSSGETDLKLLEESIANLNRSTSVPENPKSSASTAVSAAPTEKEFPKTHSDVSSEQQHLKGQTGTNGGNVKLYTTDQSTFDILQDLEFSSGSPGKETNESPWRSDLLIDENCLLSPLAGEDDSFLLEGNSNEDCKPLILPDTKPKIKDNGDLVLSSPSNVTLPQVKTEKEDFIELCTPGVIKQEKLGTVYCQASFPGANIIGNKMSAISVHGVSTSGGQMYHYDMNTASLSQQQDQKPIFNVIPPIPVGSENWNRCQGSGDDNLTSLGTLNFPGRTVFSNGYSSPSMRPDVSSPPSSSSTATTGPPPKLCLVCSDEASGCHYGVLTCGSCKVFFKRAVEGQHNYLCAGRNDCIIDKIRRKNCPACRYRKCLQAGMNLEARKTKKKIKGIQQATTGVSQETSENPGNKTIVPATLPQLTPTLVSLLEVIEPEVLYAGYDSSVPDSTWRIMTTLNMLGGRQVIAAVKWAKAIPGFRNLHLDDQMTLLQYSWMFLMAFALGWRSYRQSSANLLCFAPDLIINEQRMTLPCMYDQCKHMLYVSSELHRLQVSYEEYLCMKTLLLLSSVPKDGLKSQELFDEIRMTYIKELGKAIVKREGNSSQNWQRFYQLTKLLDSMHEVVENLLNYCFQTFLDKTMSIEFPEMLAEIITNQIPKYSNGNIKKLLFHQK
Sequence of 3',5'-cyclic-AMP phosphodiesterase 4B (Homo sapiens) (Q07343 whole entry, looked up): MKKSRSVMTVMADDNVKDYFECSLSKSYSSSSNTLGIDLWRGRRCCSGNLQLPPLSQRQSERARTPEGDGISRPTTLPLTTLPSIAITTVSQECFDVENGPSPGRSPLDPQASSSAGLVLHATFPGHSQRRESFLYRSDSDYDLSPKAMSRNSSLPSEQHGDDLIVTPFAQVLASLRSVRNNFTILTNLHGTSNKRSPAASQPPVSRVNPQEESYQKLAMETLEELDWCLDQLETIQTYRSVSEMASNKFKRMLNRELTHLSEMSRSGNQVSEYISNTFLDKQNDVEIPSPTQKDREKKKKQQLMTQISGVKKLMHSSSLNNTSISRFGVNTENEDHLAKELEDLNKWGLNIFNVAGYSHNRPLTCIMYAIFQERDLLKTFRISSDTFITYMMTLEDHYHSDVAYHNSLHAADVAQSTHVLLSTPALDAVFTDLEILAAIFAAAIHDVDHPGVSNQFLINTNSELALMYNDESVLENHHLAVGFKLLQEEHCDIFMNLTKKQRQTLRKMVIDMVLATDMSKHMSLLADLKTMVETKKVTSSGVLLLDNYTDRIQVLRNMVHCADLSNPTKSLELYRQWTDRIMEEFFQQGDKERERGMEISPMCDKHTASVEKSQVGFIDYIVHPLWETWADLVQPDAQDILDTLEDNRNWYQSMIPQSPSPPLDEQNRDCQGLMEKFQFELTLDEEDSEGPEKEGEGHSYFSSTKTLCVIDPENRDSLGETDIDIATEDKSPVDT
Sequence of Cytochrome P450 2C19 (Homo sapiens) (P33261 whole entry, looked up): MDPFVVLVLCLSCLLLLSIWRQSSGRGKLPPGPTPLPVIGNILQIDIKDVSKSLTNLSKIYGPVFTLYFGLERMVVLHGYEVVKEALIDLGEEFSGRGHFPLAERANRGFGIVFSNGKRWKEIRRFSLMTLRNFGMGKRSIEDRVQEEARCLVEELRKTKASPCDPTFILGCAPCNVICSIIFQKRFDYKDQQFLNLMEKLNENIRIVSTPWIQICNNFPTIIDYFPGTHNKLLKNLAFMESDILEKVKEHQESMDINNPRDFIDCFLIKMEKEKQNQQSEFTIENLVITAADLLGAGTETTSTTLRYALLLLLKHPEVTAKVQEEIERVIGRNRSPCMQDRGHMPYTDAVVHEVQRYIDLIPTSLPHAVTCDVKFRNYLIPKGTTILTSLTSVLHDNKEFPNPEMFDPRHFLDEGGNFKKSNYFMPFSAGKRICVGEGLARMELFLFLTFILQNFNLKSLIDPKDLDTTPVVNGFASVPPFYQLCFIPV
Sequence of Cytochrome P450 2D6 (Homo sapiens) (P10635 whole entry, looked up): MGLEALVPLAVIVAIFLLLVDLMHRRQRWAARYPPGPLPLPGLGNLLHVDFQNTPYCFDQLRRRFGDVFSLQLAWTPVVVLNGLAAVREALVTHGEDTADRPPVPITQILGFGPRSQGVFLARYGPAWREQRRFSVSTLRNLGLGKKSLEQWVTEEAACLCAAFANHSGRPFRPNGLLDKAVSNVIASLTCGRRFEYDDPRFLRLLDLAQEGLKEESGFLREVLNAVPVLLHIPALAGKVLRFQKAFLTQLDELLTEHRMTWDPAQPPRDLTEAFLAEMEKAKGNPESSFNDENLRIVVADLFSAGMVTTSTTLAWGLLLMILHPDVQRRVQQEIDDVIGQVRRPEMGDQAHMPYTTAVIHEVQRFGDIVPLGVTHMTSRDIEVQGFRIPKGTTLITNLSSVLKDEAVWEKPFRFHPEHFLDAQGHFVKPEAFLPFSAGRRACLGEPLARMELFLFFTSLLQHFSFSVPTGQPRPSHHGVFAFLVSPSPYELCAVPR
Sequence of Cytochrome P450 2C9 (Homo sapiens) (P11712 whole entry, looked up): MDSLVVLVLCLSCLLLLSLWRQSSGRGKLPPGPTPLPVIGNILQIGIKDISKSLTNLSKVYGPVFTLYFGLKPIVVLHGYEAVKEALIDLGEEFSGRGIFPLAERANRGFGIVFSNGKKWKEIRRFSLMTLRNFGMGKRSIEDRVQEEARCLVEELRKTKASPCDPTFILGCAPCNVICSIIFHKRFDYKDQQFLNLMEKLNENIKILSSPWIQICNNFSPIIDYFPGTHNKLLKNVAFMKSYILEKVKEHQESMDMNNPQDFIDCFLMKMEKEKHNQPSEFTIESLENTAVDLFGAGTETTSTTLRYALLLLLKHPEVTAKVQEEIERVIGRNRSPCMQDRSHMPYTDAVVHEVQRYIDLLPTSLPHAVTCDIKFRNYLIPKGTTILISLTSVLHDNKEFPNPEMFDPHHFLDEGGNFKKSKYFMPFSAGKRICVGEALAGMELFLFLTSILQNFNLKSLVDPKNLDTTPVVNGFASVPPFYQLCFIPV

In the case of `C[C@@]12CC[C@H]3[C@H](CC=C4C[C@@H](O)CC[C@@]43C)[C@@H]1CC[C@@H]2N(CCO)CCO`, the Potency was > 11.4 µM in experiment [1], > 46 µM in experiment [5] and > 9.22 µM in [6]. The activity change, negative = inhibition in [2] was -4.05%. For the same compound, the Potency result in experiment [3], in experiment [7] and in experiment [8] was “inactive” in each case. For the same compound, the activity, negative = inhibition in experiment [4] is 18.7%.

Turning to `Nc1cccc2nsnc12`, the Potency in experiment [1] is > 11.4 µM; in experiment [5] it was > 46 µM; in experiment [6] it was > 9.22 µM. For the same compound, the activity change, negative = inhibition in [2] is 20.1%; in [3] it was -15.3% [at 2.29 µM]. In addition, the activity, negative = inhibition in [4] was 2.62%. The Potency entry in experiment [8], in [9], in experiment [10] and in [11] was “inactive” throughout.

As to `Oc1ccc(Cl)cc1Cc1cc(Cl)cc(Cc2cc(Cl)ccc2O)c1O`, the Potency in [1] is > 11.4 µM; in experiment [5] it was > 46 µM; in experiment [6], > 9.22 µM; in [9], 2.51 µM (active); in experiment [11], 1.26 µM (active). Besides, the activity change, negative = inhibition is -14% in experiment [2] and -23.8% [at 2.29 µM] in [3]. Moreover, the Potency entry in [7] and in experiment [8] was “inactive” in each case.

Consider `O=C(c1cc(Br)ccc1O)c1cc(Br)ccc1O`, for which the Potency in experiment [1] was > 11.4 µM; in experiment [3], 1 µM (active); in [5], > 46 µM; in experiment [6], > 9.22 µM; in experiment [11], 0.199 µM (active). Also, in [2], the activity change, negative = inhibition was -21.4%. Moreover, the activity, negative = inhibition in experiment [4] is -28%. The Potency entry in experiment [7] and in [8] was “inactive” each time.

Consider `O=C(O)C[C@H](NC(=O)CP(=O)(O)O)C(=O)O.[NH-][C@@H]1CCCC[C@@H]1[NH-].[Pt]`, for which the Potency in [1] is > 11.4 µM; in experiment [5] it was > 46 µM; in experiment [6], > 9.22 µM. In experiment [2], the activity change, negative = inhibition was -4.37%. Also, the Potency entry in experiment [3] and in experiment [8] was “inactive” each time. Also, the activity, negative = inhibition in experiment [4] was -12%.

For the compound `CC1CCN(CC(=O)N2c3ccccc3Sc3cc4ccccc4cc32)CC1`, the Potency was > 11.4 µM in experiment [1]; 3.98 µM (active) in experiment [3]; > 46 µM in experiment [5]; > 9.22 µM in [6]; 3.98 µM (active) in experiment [12]; 3.98 µM (active) in experiment [10]. Also, the Potency in [11] was 3.16 µM (active). For the same compound, the activity change, negative = inhibition in experiment [2] is 28.3%. In experiment [4], the activity, negative = inhibition is 9.28%. Moreover, the Potency entry in [7] and in experiment [13] was “inactive” each time.

On to `CN(C)S(=O)(=O)c1ccc(Nc2ccc(O)c3c2C(=O)c2c([N+](=O)[O-])ccc(O)c2C3=O)cc1`, for which the Potency was > 11.4 µM in [1], 0.126 µM (active) in experiment [3], > 46 µM in experiment [5] and > 9.22 µM in experiment [6]. Further, the activity change, negative = inhibition in experiment [2] is -13.4%. In addition, the activity, negative = inhibition in experiment [4] was 23.6%. The Potency entry in experiment [8] and in [13] was “inactive” each time.

Turning to `Clc1ccccc1NN(Cc1ccccn1)c1ccccc1Cl`, the Potency in [1] was > 11.4 µM; in experiment [5] it was > 46 µM; in [6] it was > 9.22 µM; in experiment [11] it was 3.98 µM (active). For the same compound, the activity change, negative = inhibition in [2] is -10%; in experiment [3], -22.4% [at 2.29 µM]. Moreover, the activity, negative = inhibition in experiment [4] was -11%. The Potency result in [7] and in experiment [8] was “inactive” each time.

Source of the values: PubChem BioAssay (NCATS).
